From PubChem BioAssay
Rows were chosen to be rich in hits. Some 2.4% of all compounds tested hit in one or more screens of this group.
D2 antagonist – D2 dopamine receptor (human) antagonism; P14416; HEK293 TREx D2 cells, calcium flux, dopamine EC80; inhibition, % at 10 µM; 340,000 compounds, 2% hits; in the data active = inhibition above about 30%; inactive = below that, where a call was filed
Target sequence (P14416 whole entry, looked up): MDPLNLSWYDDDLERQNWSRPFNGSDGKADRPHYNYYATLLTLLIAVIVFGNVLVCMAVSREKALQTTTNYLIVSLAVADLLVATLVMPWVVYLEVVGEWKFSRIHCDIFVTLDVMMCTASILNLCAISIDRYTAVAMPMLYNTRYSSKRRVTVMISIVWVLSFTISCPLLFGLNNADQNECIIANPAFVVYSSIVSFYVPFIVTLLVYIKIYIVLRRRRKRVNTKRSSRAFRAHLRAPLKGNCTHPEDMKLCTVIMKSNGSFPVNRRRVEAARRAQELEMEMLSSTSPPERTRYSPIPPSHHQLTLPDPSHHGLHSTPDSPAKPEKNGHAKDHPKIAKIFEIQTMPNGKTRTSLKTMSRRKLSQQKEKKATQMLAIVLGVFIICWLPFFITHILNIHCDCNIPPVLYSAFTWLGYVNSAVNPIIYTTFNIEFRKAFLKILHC
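Compounds are added to dye-loaded, induced HEK293 T-REx cells coupled to calcium release via D2; after a 3 min kinetic read an EC80 dopamine stimulus is given and fluorescence is recorded for 3 more min.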
D2 ag-1 – human D2 receptor agonism in beta-arrestin assay; DiscoveRx PathHunter D2 beta-arrestin, luminescence, 90 min; 100% = 57 uM dopamine signal; activation, % (no concentration beside the values); 360,000 compounds, 0.084% hits; AID 624465; in the data active = activation above about 40%
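Agonist mode: compounds alone added to overnight-plated D2 PathHunter cells for 90 min at 37 C, with 57 uM final dopamine (EC100) defining full response. Beta-arrestin recruitment detected by chemiluminescent reagent, read after 1 h at ambient temperature.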
D2 PAM-1 – potentiates the human D2 dopamine receptor allosterically; P14416; 360,000 compounds, 0.23% hits; DiscoveRx D2 beta-arrestin cells, luminescence, 90 min; 100% = 57 uM dopamine signal; potentiation, % (test concentration not listed); in the data active = potentiation above about 50%
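PathHunter D2 cells, attached overnight at 37 deg C, received compound in DMSO plus dopamine at EC20 (50 nM final) for 90 min at 37 deg C. Beta-arrestin recruitment was read as luminescence after 1 h with detection reagent at ambient temperature.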
D2 ag-2 – activates the human D2 dopamine receptor; P14416; HEK293 T-REx D2 cells, calcium flux agonist mode; activation, % at 2 µM; 340,000 compounds, 0.53% hits; AID 485358;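 active = activation over 3 SD above normal in the single-dose calcium agonist read, cut at about 30% in these data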
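Tetracycline-induced HEK293 T-REx cells with force-coupled D2 receptor, plated overnight at 30 C, loaded with no-wash calcium dye. After a 10 s baseline, compound was pin-added and calcium flux read kinetically for 180 s; calcium rises flagged agonists.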
D2 PAM-2 – positively modulates the human D2 dopamine receptor allosterically; HEK293 T-REx D2, calcium flux, EC20 dopamine potentiation; potentiation, % at 10 µM; 340,000 compounds, 0.34% hits;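 active = potentiation over 3 SD above the plate norm, cut at about 30% in these data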
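Primary screen. Calcium kinetics in induced HEK293 T-REx D2 cells: compound pre-addition 180 s, EC20 dopamine, 180 s more.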
Numbers stand for hits; i = inactive; ? = inconclusive; nt = no result shown.

SMILES	D2 antagonist	D2 ag-1	D2 PAM-1	D2 ag-2	D2 PAM-2
Cc1nc2c(-c3ccccc3)c(C)[nH]n2c(=O)c1Cc1ccccc1	42.6	i	i	i	i
CC1CCN(CCCNC(=O)CCc2nnc3n(CCc4ccccc4)c(=O)c4ccccc4n23)CC1	61	i	i	i	i
COc1ccc(-c2noc(-c3ccco3)n2)cc1OC	i	i	i	i	36
CCN(CC)c1nn2c(=O)c(C(=O)NCc3cccc(C)c3)cnc2s1	nt	nt	nt	nt	i
CCOc1ccccc1NC(=O)c1ccc(F)c(S(=O)(=O)N2CCN(c3ccc(F)cc3)CC2)c1	nt	nt	nt	i	i
Clc1ccc(-c2csc(N/N=C/c3ccc4c(c3)OCO4)n2)cc1	34.8	i	i	i	i
Cc1noc(C)c1CSc1nc2[nH]ncc2c(=O)n1-c1ccccc1	i	i	i	i	31.8
CC1CCCN(CCCNC(=O)c2ccc(NC(=O)C3=CSCCO3)cc2)C1 (stereo not given)	i	i	i	i	i
Cc1ccc(NC(=O)c2noc(C(C)C)c2[N+](=O)[O-])cc1	50.8	i	i	i	i
CCc1cccc(NC(=O)CCc2c(C)nc3c(c2C)c(=O)n(C)c(=O)n3C)c1	nt	nt	nt	i	i
Cc1ccccc1NS(=O)(=O)c1ccc2[nH]cc(C(=O)NC3CCCCC3)c(=O)c2c1	nt	nt	nt	i	i
O=C(NCCCN1CCCC1=O)c1cc(NS(=O)(=O)c2ccc(F)cc2)cc(NS(=O)(=O)c2ccc(F)cc2)c1	i	i	i	i	i
CCCC(=O)N1CCc2cc(OC)c(OC)cc2C1COc1ccc2c(C)cc(=O)oc2c1 (stereo not given)	nt	nt	nt	i	i
CCN1CCN(C(c2ccc(F)cc2)c2c(O)cc(C)n(CCOC)c2=O)CC1 (stereo not given)	nt	nt	nt	nt	i
CN1C(=O)c2ccc(NC(=O)c3c(C(=O)O)cccc3[N+](=O)[O-])cc2C1=O	34	i	i	i	i
CC(C)(C)CC(C)(C)N=C1NS(=O)(=O)c2cc([N+](=O)[O-])ccc21	i	?	i	i	i
Cc1nn(-c2ccccc2)c(C)c1C(=O)OCC(=O)N(C)C1CCS(=O)(=O)C1 (stereo not given)	38	i	i	i	i
COc1ccc(CCNc2nc(SCc3ccccc3Cl)nc3ccccc23)cc1OC	nt	nt	nt	i	i
c1ccc(-c2cn3c(n2)SCC3)cc1	i	i	i	i	30
COc1ccc(CC(=O)Nc2ccc3nc(SC)sc3c2)cc1OC	i	i	i	33.3	i
CN(C)[C@@H]1CCC[C@H]1OC(=O)C(c1ccccc1)c1ccccc1	46.9	i	i	i	i
O=C(O)c1ccccc1NC(=O)c1cc2ccccc2oc1=O	i	i	50.8	i	i
CCSC1=N/C(=C\c2ccc(OC)cc2)C(=O)N1	i	i	i	i	i
c1ccc2c(c1)nc1n2CC2CON(C3CCCCC3)C12 (stereo not given)	37	i	i	i	i
Cn1cccc1/C=N/n1c(-c2ccco2)n[nH]c1=S	i	i	i	i	i
SMILES	D2 antagonist	D2 ag-1	D2 PAM-1	D2 ag-2	D2 PAM-2
CCCN1C(=O)/C(=C\C=C2\N(CC)c3ccccc3C2(C)C)SC1=S	i	i	i	i	i
Cc1nc2c(C(=O)NCCC(C)C)c[nH]n2c(=O)c1Cc1ccccc1F	37	i	i	i	i
Clc1ccc(-n2c(Cc3ccccc3)nnc2SCc2nc(-c3cccs3)no2)cc1	nt	nt	nt	i	i
COc1ccc(CCn2c3c(c(=O)[nH]c2=O)C(NC(=O)c2ccc(C(C)(C)C)cc2)(C(F)(F)F)C(=O)N3)cc1OC (stereo not given)	nt	nt	nt	i	i
CCCCOc1ccc(Cl)cc1CSc1nnc(CC)n1N	36	i	i	i	nt
O=C(CN1CCN(c2ccccc2F)CC1)c1ccc(O)c(O)c1	i	i	i	61	i
CN(C)c1ccc(N=Cc2nc(-c3ccccc3)oc2O)cc1	nt	i	i	nt	nt
COc1ccc(S(=O)(=O)c2cn(C)c3cc(N4CCCC4)c(F)cc3c2=O)cc1	nt	nt	nt	i	i
